Measurements taken from the supplement of paper PMC9177965.
Values joined by “and” are separate entries in the source; they are usually repeats but may differ in a detail not shown here. Equal values may be shown once.

What was measured:
[1] = test system: HT29 RNF43 G659fs (RNF43 659mut, CRISPR-edited); assay: cell viability activity relative to DMSO (negative = inhibition); higher = more viable cells (less growth inhibition); conditions: 5 µM; 96 h
Protocol: (§1)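 Broad Repurposing Library primary screen at a single dose of 5 uM. HT29 sg-Ctrl and HT29 RNF43 G659fs CRISPR-edited isogenic cells were seeded at 2500 cells/well in 384-well plates in duplicate and treated for 96 h. Viability was read by CellTiter-Glo and reported as % activity relative to DMSO, with MG132 as the positive control (negative = growth inhibition).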

[2] = test system: HT29 sg-Ctrl (RNF43 wildtype); assay: as above; conditions: 5 µM; 96 h
Protocol: as §1

Compound	cell viability activity [1]	cell viability activity [2]
COc1cc2ncn(-c3cc(OCc4ccccc4C(F)(F)F)c(C(N)=O)s3)c2cc1OC	-72.5%	-65.4%
CCc1cnn2c(NCc3ccc[n+]([O-])c3)cc(N3CCCC[C@H]3CCO)nc12	-88.2%	-84.3%
COc1cccc2c1C(=O)c1c(O)c3c(c(O)c1C2=O)C[C@@](O)(C(=O)CO)C[C@@H]3O[C@H]1C[C@H](N)[C@H](O)[C@H](C)O1	-94% and -83.9%	-89.6% and -89.8% and -68.3%
Nc1ncccc1-c1nc2ccc(-c3ccccc3)nc2n1-c1ccc(C2(N)CCC2)cc1	-70.4%	-49.1%
C=C[C@@](C)(/C=C/c1ccc(O)cc1)CCC=C(C)C	-39.5%	-49.8%
CCCCCCCC[N+](C)(C)Cc1ccccc1	-22.5%	-16.8%
CC1(COc2ccc3c(c2)ncn3-c2ccc3cccc(N4CCC(N)CC4)c3n2)COC1	-98.3%	-98%
Cc1cnc(Nc2ccc(OCCN3CCCC3)cc2)nc1Nc1cccc(S(=O)(=O)NC(C)(C)C)c1	-95%	-92.4%
OCCn1cc(-c2ccc3c(c2)CC/C3=N\O)c(-c2ccncc2)n1	-29.3%	-39.2%
O=c1[nH]c(=O)n([C@H]2C[C@H](O)[C@@H](CO)O2)cc1F	-58.1% and -58.2%	-54.2% and -63.2%
COc1cc(OCc2cccc(-c3ccccc3)c2C)cc(OC)c1CN1CCCC[C@H]1C(=O)O	-24.2%	-3.46%
Cn1ncc(Cl)c1-c1cc(C(=O)N[C@H](CN)Cc2ccc(F)c(F)c2)oc1Cl	-70.4%	-61.1%
Nc1cc(C(F)(F)F)c(-c2cc(N3CCOCC3)nc(N3CCOCC3)n2)cn1	-75.9%	-60.1%
CN(C)CCN1C(=O)c2cccc3cc(N)cc(c23)C1=O	-53.7%	-47.7%
C#Cc1cccc(Nc2ncnc3cc(OC)c(OCCCCCCC(=O)NO)cc23)c1	-90.3%	-71%
CC1(C)CC[C@]2(C(=O)O)CC[C@]3(C)[C@H](C(=O)C=C4[C@@]5(C)C=C(C#N)C(=O)C(C)(C)[C@@H]5CC[C@]43C)[C@@H]2C1	-88.2%	-82.9%
CC(C)(C)CC(C)(C)c1ccc(OCCOCC[N+](C)(C)Cc2ccccc2)cc1	-98.5%	-97.2%
CO[C@H]1/C=C\C=C(/C)C(=O)NC2=CC(=O)C(NCCN(C)C)=C(C[C@@H](C)C[C@H](OC)[C@H](O)[C@@H](C)/C=C(\C)[C@@H]1OC(N)=O)C2=O	-93.9% and -91.4%	-92.1% and -90.4%
C[n+]1cc2c3c(ccc2c2ccc4cc5c(cc4c21)OCO5)OCO3	-97.3%	-96.2%
CCN(CC)c1ccc(C(=C2C=CC(=[N+](CC)CC)C=C2)c2ccccc2)cc1	-97.7%	-97.2%
O=C(NOCC1CC1)c1ccc(F)c(F)c1Nc1ccc(I)cc1Cl	-66.2%	-77.6%
COc1cc(Nc2ncc(F)c(Nc3ccc4c(n3)NC(=O)C(C)(C)O4)n2)cc(OC)c1OC	-46.5%	-37.3%
CC(=O)NCC(=O)N1[C@@H]2CC[C@H]1c1ccc(Nc3ncc(C(F)(F)F)c(NC4CCC4)n3)cc12	-41.1%	-44.1%

Compound	cell viability activity [1]	cell viability activity [2]
Cc1nc2ccccc2n1Cc1ccc(Cl)cc1	-60.5%	-39.4%
COC(=O)C1=C(C)NC(C)=C(C(=O)OCCCN2CCC(c3ccccc3)(c3ccccc3)CC2)[C@@H]1c1cccc([N+](=O)[O-])c1	-65.6%	-91.4%
CN1c2ccccc2C(=O)N2CCc3c([nH]c4ccccc34)[C@@H]21	-24.8%	-3.62%
Nc1c2ccccc2nc2ccccc12	-86.1%	-86.8%
C[C@@H](Oc1cc(-c2cnn(C3CCNCC3)c2)cnc1N)c1c(Cl)ccc(F)c1Cl	-97.1%	-95.4%
C[C@H]1O[C@@H](O[C@H]2[C@@H](O)C[C@H](O[C@H]3[C@@H](O)C[C@H](O[C@H]4CC[C@@]5(C)[C@H](CC[C@@H]6[C@@H]5C[C@@H](O)[C@]5(C)[C@@H](C7=CC(=O)OC7)CC[C@]65O)C4)O[C@@H]3C)O[C@@H]2C)C[C@H](O)[C@@H]1O	-89.3%	-90.8%
CNCCC=C1c2ccccc2CCc2ccccc21	-70.1%	-77.1%
CCCCCCCCCCCCCCC[C@@H](O)[C@@H](N)CO	-36.8%	-43.8%
COc1cc(N2CCC(N)CC2)ccc1Nc1ncc(Cl)c(-c2c[nH]c3ccccc23)n1	-95.8%	-95.7%
CC(C)c1cc(CNc2nc(Nc3cc(C4CC4)[nH]n3)cc(N3CCN(C)CC3)n2)on1	-86.1%	-84.3%
CC1(C)CC(=O)c2c(C(F)(F)F)nn(-c3ccc(C(N)=O)c(N[C@H]4CC[C@H](O)CC4)c3)c2C1	-86.4%	-78.4%
CCC(=O)N1CCN(c2ccc(-n3c(=O)ccc4cnc5ccc(-c6cnc7ccccc7c6)cc5c43)cc2C(F)(F)F)CC1	-56.6%	-34.6%
Nc1ncnc2c1c(-c1cccc(OCc3ccccc3)c1)cn2C1CC(CN2CCC2)C1 (centres undefined)	-55.1%	-61.2%
O=C(O)C[C@H](O)C[C@H](O)/C=C/c1c(C2CC2)nc2ccccc2c1-c1ccc(F)cc1	-25.1%	-8.8%
Cc1ncc(-c2ccnc(Nc3ccc(S(C)(=O)=O)cc3)n2)n1C(C)C	-91.5%	-87.7%
OCCCNc1cc(-c2ccnc(Nc3cccc(Cl)c3)n2)ccn1	-86.6%	-86%
Nc1ccc(-c2ccc3ncc4ccc(=O)n(-c5cccc(C(F)(F)F)c5)c4c3c2)cn1	-63.8%	-42.1%
Cc1cc(N2CCOCC2)cc2[nH]c(-c3c(NC[C@@H](O)c4cccc(Cl)c4)cc[nH]c3=O)nc12	-55%	-50.5%
CO[C@@H](C)Cn1c(=O)n(C)c2cnc3ccc(-c4cncc(C(C)(C)O)c4)cc3c21	-81.7%	-78.6%
COc1cc2c(cc1-c1c(C)noc1C)ncc1[nH]c(=O)n([C@H](C)c3ccccn3)c12	-60.5%	-68.4%
C[C@H](Nc1cc(-c2cnn(C)c2)cc(Nc2cnccn2)n1)c1ccc(F)cc1	-46.9%	-43%
Cc1ccc(C(=O)N(CCCN)[C@@H](c2nc3cc(Cl)ccc3c(=O)n2Cc2ccccc2)C(C)C)cc1	-65.1%	-66.5%
CCCCCC(O)c1cccc(OCc2ccc3ccccc3n2)c1 (centres undefined)	-71.3%	-64%

Compound	cell viability activity [1]	cell viability activity [2]
Cc1cc(Nc2cc(N3CCN(C)CC3)nc(Sc3ccc(NC(=O)C4CC4)cc3)n2)n[nH]1	-22.2%	-38.2%
COCC[n+]1c2c(n(Cc3cnccn3)c1C)C(=O)c1ccccc1C2=O	-96.6%	-95.6%
CCC[C@H](Nc1nc(-c2ccc(NC(=O)NCC)c(OC)c2)ncc1C)c1cccnc1	-57.8%	-49.4%
CN1C/C=C/CCOc2cccc(c2)-c2ccnc(n2)Nc2cccc(c2)C1	-92.8%	-89.6%
Cc1cc(O)c(-c2ccc([C@@H](C)CN)cc2)c2c1[nH]c(=O)c1sccc12	-92.6%	-92.7%
CN(C)CCOc1ccc(-c2nc(-c3ccc4c(c3)CC/C4=N\O)c(-c3ccncc3)[nH]2)cc1	-28.5%	-37.9%
CN(C)CCCC(=O)Nc1ccc(C(=O)Nc2cccc(Nc3ncc(Cl)c(-c4c[nH]c5ccccc45)n3)c2)cc1	-70.8%	-78.1%
C1=N/C2=N/c3ccc(OCCN4CCCC4)c(c3)COC/C=C/COCc3cccc(c3)C(=C1)N2	-41.5%	-31.8%
CC1=C(C(=O)OC2CCCCC2)C(c2ccc([N+](=O)[O-])cc2)C2=C(CC(C)(C)CC2=O)N1 (centres undefined)	-27.1%	-15.6%
CCOC(=O)[C@H](Cc1ccccc1)NC(=O)c1cc(Cl)c(OCCN2CCN(C)CC2)c(Cl)c1O	-34%	-41.2%
CC(C)(C)c1cc(/C=C(\C#N)C(N)=S)cc(C(C)(C)C)c1O	-85.1%	-77%
Cc1cccc(/C=N/Nc2cc(N3CCOCC3)nc(OCCc3ccccn3)n2)c1	-66%	-62.4%
Cc1cccc(/C=N/Nc2cc(N3CCOCC3)n3nc(-c4ccncc4)cc3n2)c1	-56.4%	-51.8%
Cc1cc(-c2ccc(/N=N/c3ccc4c(S(=O)(=O)O)cc(S(=O)(=O)O)c(N)c4c3O)c(C)c2)ccc1/N=N/c1ccc2c(S(=O)(=O)O)cc(S(=O)(=O)O)c(N)c2c1O	-43.7%	-20.4%
O=C(NOCC(O)CO)c1cc(Br)c(F)c(F)c1Nc1ccc(I)cc1F (centres undefined)	-75.8%	-79.7%
Fc1cc(-c2cccc3ncc(-c4cnn(C5CCNCC5)c4)nc23)cc(F)c1CN1CCOCC1	-93.7%	-92.4%
CCN(CC)CCNc1ccc(CO)c2sc3ccccc3c(=O)c12	-23.1%	-27.7%
NC(=O)c1cnc(N[C@@H]2CCCC[C@@H]2N)nc1Nc1cccc(-n2nccn2)c1	-35.6% and -40.3%	-34.2% and -41.6%
OCCN1CCN(CCCN2c3ccccc3Sc3ccc(Cl)cc32)CC1	-53.2%	-90.5%
Cc1c(C2CCN(CCc3ccccc3)CC2)noc1-c1ccc(Cl)cc1	-38%	-39.7%
COc1ccc2c(c1)c(C1=C(c3c[nH]c4ccccc34)C(=O)NC1=O)cn2CCCN(C)C	-75.2%	-88.9%
